Counter-ions that a name gives are not always drawn.

For 20 molecules, relative cell viability results are on record in the supplement of paper PMC9492666.

Conditions in all cases: 72 h
Experiment [1] relates to HCC1937. In words: relative cell viability, compound alone, vs DMSO (fraction of DMSO control); higher = less growth inhibition.
The test system of experiment [2] is MDA-MB-231. The experiment is described as above.
Experiment [3] concerns HCC1937. The experiment can be described thus: relative cell viability, compound + RSL3, vs DMSO (fraction of DMSO control); higher = less growth inhibition.
Experiment [4] relates to MDA-MB-231. Described as above.
The subject of experiment [5] is HCC1937. In words: relative cell viability, compound + erastin, vs DMSO (fraction of DMSO control); higher = less growth inhibition.
Experiment [6] concerns MDA-MB-231. Described as above.
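For relative cell viability, compound + RSL3, vs DMSO in this document: breast cancer cell viability read out with the CCK-8 kit after co-treatment of each compound with the ferroptosis inducer RSL3.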
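For relative cell viability, compound + erastin, vs DMSO in this document: viability read by CCK-8 kit in 96-well plates, part of a combination screen pairing lipid-metabolism-targeting compounds with erastin.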
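For relative cell viability, compound alone, vs DMSO in this document: viability read out with the CCK-8 kit in 96-well plates, screening a set of 303 compounds acting on lipid metabolism targets.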

On to `C[C@@H]1C(=O)O[C@H]2[C@H](O)[C@@]34O[C@@H]5OC(=O)[C@H](O)[C@@]56[C@H](C(C)(C)C)[C@H](O)C(OC3=O)[C@]64[C@@]12O` (stereo not given in full) [Ginkgolide C], for which the values for the relative cell viability in experiment [1] and in experiment [2] were 1.15 and 1.08, respectively.

As for `CCC1=N[C@H]2C[C@@]3(C(=O)N(OC)c4ccccc43)[C@H]3CC1[C@@H]2CO3` [Humantenmine], the results for the relative cell viability in experiment [1] and in experiment [2] were 0.922 and 0.978, respectively.

As to `NNC(=O)c1nn(Cc2ccc(Cl)cc2Cl)c2ccccc12` [Adjudin], the relative cell viability turned out to be 0.767 in experiment [1] and 0.757 in experiment [2].

Regarding `C[C@]12CC[C@@H](O)C[C@@H]1CC[C@@H]1[C@@H]2CC[C@]2(C)C(=O)CC[C@@H]12` [Androsterone], the figures for the relative cell viability in experiment [1] and in experiment [2] were 1.33 and 1.08, respectively.

As for `C/C=C/c1cc(OC)c(OC)cc1OC` [alpha-Asarone] + COC(=O)c1ccc([C@H]2c3[nH]c4ccccc4c3C[C@H](C(=O)OC)N2C(=O)CCl)cc1 [RSL3], the relative cell viability came to 0.452 in experiment [3] and 0.541 in experiment [4].

Take `O=C(NCCN1CCC2(CC1)C(=O)NCN2c1ccccc1)c1ccc2ccccc2c1`: the relative cell viability was 0.491 in experiment [1] and 0.689 in experiment [2].

Take `CCCCCCCCCCC#CC#CCCCCCCCCC(=O)O` [10,12-Tricosadiynoic acid] + CCOc1ccccc1-n1c(C(C)N2CCN(C(=O)COc3ccc(Cl)cc3)CC2)nc2ccccc2c1=O [erastin]: the relative cell viability stood at 0.648 in experiment [5] and 0.627 in experiment [6].

Regarding `COc1ccc(CN2CCNCC2)c(OC)c1OC` [Trimetazidine dihydrochloride], the figures for the relative cell viability in experiment [1] and in experiment [2] were 1.09 and 0.823, respectively.

As for `O=C(Oc1ccc([N+](=O)[O-])cc1)N1CCN(Cc2cccc(Oc3ccccc3)c2)CC1` + COC(=O)c1ccc([C@H]2c3[nH]c4ccccc4c3C[C@H](C(=O)OC)N2C(=O)CCl)cc1 [RSL3], the values for the relative cell viability in experiment [3] and in experiment [4] were 0.673 and 0.473, respectively.

Consider `CC[C@@H]1/C=C(\C)C[C@H](C)C[C@H](OC)[C@H]2O[C@@](O)(C(=O)C(=O)N3CCCC[C@H]3C(=O)O[C@H](/C(C)=C/[C@@H]3CC[C@@H](O)[C@H](OC)C3)[C@H](C)[C@@H](O)CC1=O)[C@H](C)C[C@@H]2OC` [Ascomycin] + CCOc1ccccc1-n1c(C(C)N2CCN(C(=O)COc3ccc(Cl)cc3)CC2)nc2ccccc2c1=O [erastin], for which the relative cell viability came out at 0.086 in experiment [5] and 0.303 in experiment [6].

As for `Cc1cc(SCc2sc(-c3ccc(C(F)(F)F)c(F)c3)nc2C)ccc1OCC(=O)O` + COC(=O)c1ccc([C@H]2c3[nH]c4ccccc4c3C[C@H](C(=O)OC)N2C(=O)CCl)cc1 [RSL3], the values for the relative cell viability in experiment [3] and in experiment [4] were 0.59 and 0.668, respectively.

As for `C[C@@]12C[C@@H](c3ccoc3)OC(=O)[C@@H]1CC[C@]1(C)[C@H]2[C@@H]2C=C[C@@]1(O)C(=O)O2` [Columbin], the relative cell viability was determined as 0.968 in experiment [1] and 1.06 in experiment [2].

As to `C/C=C/c1cc(OC)c(OC)cc1OC` [alpha-Asarone], the figures for the relative cell viability in experiment [1] and in experiment [2] were 0.855 and 0.976, respectively.

With `O=C(NCCN1CCC2(CC1)C(=O)NCN2c1ccccc1)c1ccc2ccccc2c1` + CCOc1ccccc1-n1c(C(C)N2CCN(C(=O)COc3ccc(Cl)cc3)CC2)nc2ccccc2c1=O [erastin], the relative cell viability in experiment [5] came to 0.392; in experiment [6], 0.589.

For the molecule `CC(C)=CCC[C@](C)(O)[C@H]1CC[C@]2(C)[C@@H]1[C@H](O)C[C@@H]1[C@@]3(C)CC[C@H](O)C(C)(C)[C@@H]3[C@@H](O[C@@H]3O[C@H](CO)[C@@H](O)[C@H](O)[C@H]3O)C[C@]12C` [Ginsenoside Rh1], the relative cell viability is 1.09 in experiment [1] and 1.03 in experiment [2].

`CC(C)=CCC[C@](C)(O)[C@H]1CC[C@]2(C)[C@@H]1[C@H](O)C[C@@H]1[C@@]3(C)CC[C@H](O)C(C)(C)[C@@H]3[C@@H](O[C@@H]3O[C@H](CO)[C@@H](O)[C@H](O)[C@H]3O)C[C@]12C` [Ginsenoside Rh1] + COC(=O)c1ccc([C@H]2c3[nH]c4ccccc4c3C[C@H](C(=O)OC)N2C(=O)CCl)cc1 [RSL3]: the relative cell viability stood at 0.654 in experiment [3] and 0.679 in experiment [4].

Turning to `CCC1=N[C@H]2C[C@@]3(C(=O)N(OC)c4ccccc43)[C@H]3CC1[C@@H]2CO3` [Humantenmine] + COC(=O)c1ccc([C@H]2c3[nH]c4ccccc4c3C[C@H](C(=O)OC)N2C(=O)CCl)cc1 [RSL3], the relative cell viability amounted to 0.585 in experiment [3] and 0.679 in experiment [4].

`Cc1cc(SCc2sc(-c3ccc(C(F)(F)F)c(F)c3)nc2C)ccc1OCC(=O)O`: the results for the relative cell viability in experiment [1] and in experiment [2] were 1.21 and 0.892, respectively.

`CCc1c(C(=O)C(N)=O)c2c(OCC(=O)O)cccc2n1Cc1ccccc1` [Varespladib]: the relative cell viability in experiment [1] came to 0.797; in experiment [2], 0.842.

With `O=C(Oc1ccc([N+](=O)[O-])cc1)N1CCN(Cc2cccc(Oc3ccccc3)c2)CC1`, the figures for the relative cell viability in experiment [1] and in experiment [2] were 0.79 and 0.782, respectively.
